Experimental data reported in PubChem BioAssay AID1159580 (chemical genetic matrix, 2015).
In all, about 5,500 compounds went through this assay and about 2,000 (36%) were called active. Inconclusive results (about 18%) are left out. Rule as the data show it: active = normalized growth mostly below about 0.91 (no sharp cut-off); inconclusive = no clear call, values can overlap the other calls; inactive = mostly above about 0.92. Some of the results follow.

Experiment: chemical genetic growth profiling, strain panel (AID 1159580);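 also: tested at 20 µM; growth read once vehicle control cultures reached saturation at 30 °C; 1 = growth at the plate median or of vehicle wells; lower values mean less growth of the strain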
Conditions: S. cerevisiae deletion strains, growth OD
[1] = locus YAR019C, strain CDC15, hits give low values
[2] = locus YBL105C, strain PKC1, hits give low values
[3] = locus YBR135W, strain CKS1, hits give low values
[4] = locus YBR136W, strain MEC1, hits give low values
[5] = locus YBR160W, strain CDC28, hits give low values
[6] = locus YDL017W, strain CDC7, hits give low values
[7] = locus YDL028C, strain MPS1, hits give low values
[8] = locus YDL101C, strain DUN1, hits give low values
[9] = locus YDL108W, strain KIN28, hits give low values
[10] = locus YDL132W, strain cdc53, hits give low values
[11] = locus YDL214C, strain PRR2, hits give low values
[12] = locus YDR052C, strain DBF4, hits give low values
[13] = locus YDR054C, strain cdc34, hits give low values
[14] = locus YDR226W, strain ADK1, hits give low values
[15] = locus YDR477W, strain SNF1, hits give low values
[16] = locus YER123W, strain YCK3, hits give low values
[17] = locus YER133W, strain GLC7, hits give low values
[18] = locus YFL009W, strain cdc4, hits give low values
[19] = locus YFL029C, strain CAK1, hits give low values
[20] = locus YFR003C, strain YPI1, hits give low values
[21] = locus YFR019W, strain FAB1, hits give low values
[22] = locus YFR028C, strain CDC14, hits give low values
[23] = locus YGR040W, strain KSS1, hits give low values
[24] = locus YGR052W, strain FMP48, hits give low values
[25] = locus YGR092W, strain DBF2, hits give low values
[26] = locus YHR030C, strain SLT2, hits give low values
[27] = locus YHR079C, strain IRE1, hits give low values
[28] = locus YHR082C, strain KSP1, hits give low values
[29] = locus YHR205W, strain SCH9, hits give low values
[30] = locus YIL147C, strain SLN1, hits give low values
[31] = locus YJL095W, strain BCK1, hits give low values
[32] = locus YJL128C, strain PBS2, hits give low values
[33] = locus YJL157C, strain FAR1, hits give low values
[34] = locus YJR016C, strain ILV3, hits give low values
[35] = locus YJR066W, strain TOR1 (second series), hits give low values
[36] = locus YJR066W, strain TOR1, hits give low values
[37] = locus YKL048C, strain ELM1, hits give low values
[38] = locus YKL067W, strain YNK1, hits give low values
[39] = locus YKL101W, strain HSL1, hits give low values
[40] = locus YKL193C, strain SDS22, hits give low values
[41] = locus YKL203C, strain TOR2, hits give low values
[42] = locus YLR113W, strain HOG1, hits give low values
[43] = locus YLR133W, strain CKI1, hits give low values
[44] = locus YLR403W, strain SFP1, hits give low values
[45] = locus YML070W, strain DAK1, hits give low values
[46] = locus YMR001C, strain CDC5, hits give low values
[47] = locus YMR205C, strain PFK2 (second series), hits give low values
[48] = locus YMR277W, strain FCP1, hits give low values
[49] = locus YNL006W, strain LST8, hits give low values
[50] = locus YNL020C, strain ARK1, hits give low values
[51] = locus YNL161W, strain CBK1, hits give low values
[52] = locus YNL183C, strain NPR1, hits give low values
[53] = locus YNL207W, strain RIO2, hits give low values
[54] = locus YNL222W, strain SSU72, hits give low values
[55] = locus YNL307C, strain MCK1 (second series), hits give low values
[56] = locus YOL078W, strain AVO1, hits give low values
[57] = locus YOL136C, strain PFK27, hits give low values
[58] = locus YOR061W, strain CKA2, hits give low values
[59] = locus YOR119C, strain RIO1, hits give low values
[60] = locus YOR231W, strain MKK1, hits give low values
[61] = locus YOR329C, strain SCD5, hits give low values
[62] = locus YPL031C, strain PHO85, hits give low values
[63] = locus YPL153C, strain RAD53, hits give low values
[64] = locus YPL204W, strain HRR25, hits give low values
[65] = locus YPL209C, strain IPL1, hits give low values
[66] = locus YPL256C, strain CLN2, hits give low values
[67] = locus YPR025C, strain CCL1, hits give low values
[68] = locus YPR106W, strain ISR1, hits give low values
[69] = locus YPR111W, strain DBF20, hits give low values
[70] = strain NNK1, hits give low values
[71] = strain TSCII, hits give low values

Measured: normalized growth

O=C1CSC(=Nc2cc(Cl)cc(Cl)c2)N1Cc1cccnc1
inactive: [1] 0.997 | [2] 0.989 | [3] 0.995 | [4] 0.986 | [5] 0.992 | [6] 0.991 | [7] 0.994 | [8] 0.988 | [9] 0.97 | [10] 0.997 | [11] 0.924 | [12] 0.995 | [13] 0.983 | [14] 0.996 | [15] 0.947 | [16] 0.887 | [17] 0.927 | [18] 0.986 | [19] 0.994 | [20] 0.991 | [21] 0.944 | [22] 0.994 | [23] 0.937 | [24] 1.03 | [25] 0.947 | [26] 1.14 | [27] 1.05 | [28] 1.01 | [29] 0.958 | [30] 0.986 | [31] 1.03 | [32] 0.974 | [33] 0.931 | [34] 0.996 | [35] 0.912 | [36] 1.02 | [37] 0.974 | [38] 0.948 | [39] 0.958 | [40] 0.999 | [41] 1.02 | [42] 0.968 | [43] 0.955 | [44] 0.957 | [45] 0.918 | [46] 0.996 | [47] 0.938 | [48] 0.996 | [49] 0.994 | [50] 0.945 | [51] 0.996 | [52] 1.03 | [53] 0.993 | [54] 1 | [55] 0.952 | [56] 0.998 | [57] 0.927 | [58] 0.927 | [59] 0.981 | [60] 1.02 | [61] 0.994 | [62] 0.949 | [63] 0.923 | [64] 0.944 | [65] 0.991 | [66] 1.04 | [67] 0.992 | [68] 0.998 | [69] 0.99 | [70] 0.991 | [71] 0.997

Cc1c(Cl)cccc1N=C1SCC(=O)N1Cc1ccco1
inactive: [1] 0.981 | [2] 0.973 | [3] 0.972 | [4] 0.981 | [5] 0.971 | [6] 0.974 | [7] 0.977 | [8] 0.979 | [9] 0.972 | [10] 0.978 | [11] 0.905 | [12] 0.986 | [13] 0.96 | [14] 0.98 | [15] 0.918 | [16] 0.884 | [17] 0.915 | [18] 0.969 | [19] 0.971 | [20] 0.969 | [21] 0.918 | [22] 0.964 | [23] 0.912 | [24] 1 | [25] 0.943 | [27] 0.888 | [28] 0.942 | [29] 0.896 | [30] 0.975 | [31] 0.823 | [32] 0.951 | [33] 0.936 | [34] 0.969 | [35] 0.903 | [36] 0.893 | [37] 0.975 | [38] 0.903 | [39] 0.923 | [40] 0.966 | [41] 0.954 | [43] 0.918 | [44] 0.918 | [45] 0.892 | [46] 0.973 | [47] 0.919 | [48] 0.969 | [49] 0.974 | [50] 0.914 | [51] 0.978 | [52] 0.849 | [53] 0.974 | [54] 0.969 | [55] 0.892 | [56] 0.978 | [57] 0.889 | [58] 0.925 | [59] 0.998 | [60] 0.885 | [61] 0.976 | [62] 0.897 | [63] 0.916 | [64] 0.89 | [65] 0.976 | [67] 0.975 | [68] 0.963 | [69] 0.954 | [70] 0.951 | [71] 0.976
active: [26] 0.758 | [42] 0.809 | [66] 0.791
